Screens deposited in PubChem BioAssay by National Center for Advancing Translational Sciences (NCATS).
ELG1 genotox: qHTS screen for small molecules that induce genotoxicity in human embryonic kidney (HEK293T) cells expressing luciferase-tagged ELG1. HEK293T ELG1-luciferase reporter, luminescence, 16 h. Potency, µM (titrated, usually from 46 µM), inactives show at the top dose activity change, positive = activation, hits mostly activators. hit rate 1.3% among 330,000; further: % of control where 0% means no effect; nearly all actives have a fitted effect of over 60% in size
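ELG1-luciferase HEK293T cells, 2,000/well; compound pinned in; 16 hr, 37 °C, 5% CO2; ONE-Glo, 30 min RT; luminescence on CCD imager.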
NPC1 prom act: qHTS Assay for NPC1 Promoter Activators; Huh7 NPC1 promoter luciferase reporter, 24 h; Potency, µM (highest dose often 9.22 µM), without a hit: at the highest dose activation, most hits filed as activators; hit rate 2.4% among 320,000; AID 485313, 2010; further: % of control where 0% means no effect; nearly all actives have a fitted effect of over 60% in size
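NPC1 promoter–luciferase Huh7 cells; 24 h compound; luminescence.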
KinaseGlo FLuc: Counterscreen for Luciferase (Kinase-Glo TM) Inhibition; Luciferin 4-monooxygenase (Photuris pensylvanica), Q27757; Kinase-Glo luciferase, ATP luminescence, 8 min; Potency, µM (doses to about 38.3 µM), inactives show top-dose activity change, negative = inhibition, actives largely listed as inhibitors; hit rate 0.28% among 200,000; AID 1379, 2008; further: on the % scale 0 is the no-effect control and ±100 the full control effect; nearly all actives have a fitted effect of over 60% in size
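Compound is pinned into ATP-containing buffer (10 uM ATP, imidazole pH 7.2, 7 mM MgCl2). Kinase-Glo luciferase reagent is then added. Light output is recorded following an 8-min room-temperature incubation.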
SMN2 splice enh: qHTS Assay for Enhancers of SMN2 Splice Variant Expression; HEK293 SMN2-luciferase splicing reporter, luminescence, 30-36 h; AID 1458, 2008; hit rate 2.8% among 210,000; Potency, µM (titrated, usually from 46.1 µM), inactives show top-dose activity change, positive = activation, hits mostly activators; further: % of control where 0% means no effect; nearly all actives have a fitted effect of over 55% in size
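HEK293 cells carry an SMN2 minigene-luciferase reporter in which exon 7 inclusion puts luciferase in frame. Cells were seeded at 2000 cells/well, attached for 10-12 hours, then exposed to compounds for 30-36 hours at 37C before ONE-Glo luminescence.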
FLuc counter: qHTS profiling assay for firefly luciferase inhibitor/activator using purifed enzyme and Km concentrations of substrates (counterscreen for miR-21 project); Luciferin 4-monooxygenase (Photinus pyralis), P08659; purified FLuc, Km substrates, luminescence inhibition; Potency, µM (doses to about 57.5 µM), without a hit: at the highest dose activity change, negative = inhibition, actives largely listed as inhibitors; hit rate 6.9% among 360,000;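 further: plate controls were vehicle for no effect and reference inhibitor for full effect; nearly all actives have a fitted effect of over 55% in size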
Target sequence (P08659 whole entry, looked up): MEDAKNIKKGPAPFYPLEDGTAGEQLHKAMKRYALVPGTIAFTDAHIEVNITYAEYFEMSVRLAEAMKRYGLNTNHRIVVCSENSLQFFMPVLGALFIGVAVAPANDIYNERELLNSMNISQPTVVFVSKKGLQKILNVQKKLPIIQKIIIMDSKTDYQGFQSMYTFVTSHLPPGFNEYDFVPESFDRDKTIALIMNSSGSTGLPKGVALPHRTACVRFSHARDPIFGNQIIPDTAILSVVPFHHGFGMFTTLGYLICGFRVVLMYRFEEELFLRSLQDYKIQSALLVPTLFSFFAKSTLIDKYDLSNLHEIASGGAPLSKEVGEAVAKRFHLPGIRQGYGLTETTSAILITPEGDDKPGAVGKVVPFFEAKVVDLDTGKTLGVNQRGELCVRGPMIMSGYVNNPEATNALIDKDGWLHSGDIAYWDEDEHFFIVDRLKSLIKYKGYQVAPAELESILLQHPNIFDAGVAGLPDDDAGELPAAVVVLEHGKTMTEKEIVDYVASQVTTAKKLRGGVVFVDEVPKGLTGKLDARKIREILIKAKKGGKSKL
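Purified P. pyralis luciferase (10nM final) with 10uM D-luciferin and 10uM ATP (Km levels) in 50mM Tris acetate pH 7.5, 10mM Mg acetate, 0.01% Tween-20, 0.05% BSA; qHTS 6-point titration, ~60 µM downward; luminescence read.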
Rab9 prom act: qHTS Assay for Rab9 Promoter Activators. Huh7 Rab9 promoter-luciferase reporter, luminescence, 24 h. Potency, µM (doses to about 9.22 µM), for inactives: at the highest dose activation, negative = inhibition, hits mostly activators. hit rate 2.8% among 320,000; further: % of control where 0% means no effect; nearly all actives have a fitted effect of over 60% in size
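Luminescence read-out: Huh7 cells stably expressing Rab9-luciferase, treated 24 h with compound at 37 °C, then lysed with luciferase reagent for 10 min at ambient before reading.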
* = called active by the depositor; ? = inconclusive; . = not tested or not shown; ! = not confirmed by another sample; [ ] = remark or other dose. The list is not random: actives were taken first. Their share in the collection is about 7.3%. The call rests on the fitted dose curve; in most records, active means well fitted curve in the direction sought with a large enough effect; inconclusive means small, poorly fitted or top-dose-only effect, or another doubt; inactive means no such curve, though single readings can be large; an effect the other way counts as inactive or inconclusive. Potency means the concentration at half of the fitted maximal effect.

SMILES | ELG1 genotox | NPC1 prom act | KinaseGlo FLuc | SMN2 splice enh | FLuc counter | Rab9 prom act
CC(C)n1c(=O)c(C=Nc2ccc(F)cc2)c(O)n(Cc2ccco2)c1=O | -1.5% | -4.9% | -4.0% | -2.1% | -2.3% | -3.5%
Cc1ccc(N)c(C(=O)c2ccccc2)c1 | 0.4% | -4.7% | 0.2% | -3.6% | 0.9% | 1.1%
COCCCOc1ccnc(CS(=O)c2nc3ccccc3[nH]2)c1C (stereo unspecified) | 14.3% | 3.16µM* | -4.6%[39.9 µM] | . | ? | 2.82µM*
CCCOC1CCCN(C(=O)CCc2nnc(Cc3cccc(C)c3)o2)C1 (stereo unspecified) | ? | ? | -2.6% | . | 21.3µM* | 2.82µM*
O=c1[nH]c(=S)[nH]c(O)c1N=Nc1ccc(SC(F)F)cc1 | 6.51µM* | 3.16µM* | . | . | 1.2µM* | 3.16µM*
CCOc1ccc(CC2C(=O)NC(=O)N(c3ccc(CC)cc3)C2=O)cc1 (stereo unspecified) | -0.2% | -7.2% | 9.4% | -21.7% | 1.4% | 2.5%
O=C1NC(=O)N(CCC2=CCCCC2)C(=O)/C1=C\c1cccs1 | ? | -0.6% | 0.1% | 4.5% | ? | 4.6%
CC(=O)[C@@]1(O)CCC2C3CC=C4C[C@@H](O)CC[C@]4(C)C3CC[C@@]21C (stereo partly specified) | 1.1% | . | . | . | . | .
O=C(c1ccccc1)c1ccc(N=Nc2c(O)[nH]c(=O)[nH]c2=O)cc1 | 12.2% | -9.0% | -0.2% | 3.3% | 0.9% | ?
ClC(Cl)=C(c1ccc(Cl)cc1)c1ccc(Cl)cc1 | -1.0% | 1.3% | -2.9% | 6.2% | 0.3% | -0.8%
CN1C2CCC1CC(OC(=O)c1ccc([N+](=O)[O-])cc1)C2 (stereo unspecified) | -0.3% | -1.3% | 2.4% | -7.2% | 2.2% | -2.4%
COc1cc(C=C2C(=O)NC(=O)NC2=O)ccc1OCc1ccc([N+](=O)[O-])cc1 | 20.6µM* | -6.7% | -5.0% | ? | 9.53µM* | 0.5%
CCOc1ccc2nc(N=Nc3c(O)[nH]c(=S)[nH]c3=O)sc2c1 | -6.3% | -3.8% | -7.7% | 3.1% | 19µM* | -0.9%
CCn1c(O)c(C=Nc2ccc(N3CCOCC3)c(Br)c2)c(=O)n(CC)c1=S | -8.5% | -6.6% | 0.2% | -20.5% | 0.7% | -1.8%
COC(=O)c1cn(CCOc2ccccc2)c2ccccc12 | 20.6µM* | 22.0% | 0.4% | 23.3% | ? | 2.1%
CC(C)c1ccc(N=Nc2c(O)[nH]c(=O)[nH]c2=O)cc1 | ? | ? | . | . | 2.39µM* | ?
Cc1cc(NC(=O)CCl)on1 | 7.3% | -6.1% | 3.0% | 26.6% | -1.9% | 2.1%
CC(=O)Nc1ccccc1C(=O)OCC(=O)c1ccccc1Cl | ? | ? | 0.8% | 16.9% | 9.53µM* | 3.55µM*
Cn1c(O)c(/C=C2\C=c3ccccc3=NC2=O)c(=O)n(C)c1=O | 0.9% | 1.6% | . | . | -19.9% | -7.7%
O=C(O)c1cccc(N=Nc2c(O)[nH]c(=O)[nH]c2=O)c1 | -1.8% | -3.8% | . | . | 15.1µM* | 26.7%
O=C(c1cc2c(s1)-c1ccccc1OC2)N1CCC2(CC1)OCCO2 | ? | ? | -5.3% | 5.62µM* | 6.75µM* | 0.891µM*
CC1=C2[C@@H]3OC(=O)[C@@H](C)[C@@H]3CC[C@]2(C)C=CC1=O | . | . | -1.6%[17.1 µM] | -5.2%[20.6 µM] | . | .
Cc1c(OCC(F)(F)F)ccnc1CS(=O)c1nc2ccccc2[nH]1 (stereo unspecified) | 13.3% | 2.82µM* | -5.6% | -9.8% | 13.5µM*! | 3.98µM*
O=[As](O)(O)c1ccc(N=Nc2ccc(O)cc2)cc1 | 1.9% | 0.0% | -3.0%[7.66 µM] | -1.1%[9.22 µM] | 13.5µM* | -2.3%
CCOC(=O)C1(CCCc2ccccc2)CCN(C2CCC2)CC1 | -0.3% | -3.3% | 1.5% | . | 0.8% | 0.3%
